Assay results taken from PubChem BioAssay (NCATS).
Inconclusive results are not listed. A number with no mark means an inactive call. Active and inactive are the calls of the source. Calls come from the whole dose curve; as a rule, active = well fitted inhibition curve with a large enough effect; inconclusive = small, poorly fitted or top-dose-only effect; inactive = no such curve, though single readings can be large or run the other way.

Biological target: Rap guanine nucleotide exchange factor 4 (Homo sapiens) (UniProt Q8WZA2)
Sequence (Q8WZA2 whole entry, looked up): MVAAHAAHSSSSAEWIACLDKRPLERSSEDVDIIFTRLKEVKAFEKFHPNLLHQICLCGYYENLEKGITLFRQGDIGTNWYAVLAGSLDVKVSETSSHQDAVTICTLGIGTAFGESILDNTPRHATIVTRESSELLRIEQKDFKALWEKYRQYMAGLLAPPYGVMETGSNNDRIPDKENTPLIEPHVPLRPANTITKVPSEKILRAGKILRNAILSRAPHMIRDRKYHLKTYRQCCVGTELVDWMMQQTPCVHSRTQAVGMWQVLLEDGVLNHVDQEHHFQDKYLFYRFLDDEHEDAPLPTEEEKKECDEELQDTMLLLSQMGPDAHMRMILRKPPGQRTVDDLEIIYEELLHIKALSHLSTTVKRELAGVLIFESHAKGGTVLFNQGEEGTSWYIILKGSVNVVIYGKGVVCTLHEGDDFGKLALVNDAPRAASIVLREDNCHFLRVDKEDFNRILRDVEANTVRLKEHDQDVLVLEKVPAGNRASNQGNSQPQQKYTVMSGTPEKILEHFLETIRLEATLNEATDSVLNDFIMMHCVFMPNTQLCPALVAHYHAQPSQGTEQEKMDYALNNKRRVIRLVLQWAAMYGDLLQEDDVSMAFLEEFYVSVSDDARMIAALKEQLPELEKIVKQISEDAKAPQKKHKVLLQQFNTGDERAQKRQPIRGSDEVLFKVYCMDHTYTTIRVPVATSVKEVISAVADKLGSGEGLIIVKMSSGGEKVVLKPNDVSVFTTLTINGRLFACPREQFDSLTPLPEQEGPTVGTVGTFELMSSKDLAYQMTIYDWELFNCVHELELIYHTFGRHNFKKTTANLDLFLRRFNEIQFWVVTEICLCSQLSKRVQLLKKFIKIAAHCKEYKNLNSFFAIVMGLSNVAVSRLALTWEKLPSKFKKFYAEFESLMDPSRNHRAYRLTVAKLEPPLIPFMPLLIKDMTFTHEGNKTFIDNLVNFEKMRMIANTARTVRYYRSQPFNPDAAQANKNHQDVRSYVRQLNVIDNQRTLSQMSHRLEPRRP
Test: Confirmatory qHTS for antagonist of cAMP-regulated guanine nucleotide exchange factor 4 (EPAC2) (AID 1645885); note: nearly all actives have a fitted effect of over 25% in size; note: potency is the fitted concentration of half-maximal effect; for activity change, negative = inhibition: % is set by controls: 0 for no effect and ±100 for the full control effect
Conditions: EPAC2 Rap1B-BODIPY-GDP exchange fluorescence, biochemical; series mostly up to 12.7 µM; activity change, negative = inhibition: at the top concentration

Row | SMILES | activity change, negative = inhibition | outcome | Potency
1 | COCCCn1c(=O)/c(=C\c2ccccc2OC(C)C)s/c1=C(/C#N)C(=O)Nc1ccc(C(=O)O)cc1 | 4.76% |  | 
2 | COc1ccc(Cl)cc1NC(=O)CN(C)C(=O)c1cc(-c2ccncc2)nc2ccccc12 | -19.6% [at 114 µM] |  | 
3 | Cc1c(C)c2ccc(OCC(=O)Nc3ccc(S(N)(=O)=O)cc3)c(C)c2oc1=O |  | inactive | 
4 | O=C(O)c1ccc(-c2nc(-c3ccc(Cl)cc3Cl)cs2)cc1 | -7.23% |  | 
5 | COc1ccccc1C(C(=O)c1ccccc1)c1ccc(O)cc1 (stereo not given) | -20.2% |  | 
6 | CCOC(=O)c1cnc2ccc(C(=O)OC)cc2c1Nc1ccccc1CC | -3.46% |  | 
7 | COc1ccc(CCNC(=O)CS(=O)(=O)Cc2nc(-c3ccc(C)cc3)oc2C)cc1OC | -16.3% |  | 
8 | CC1=C(C(=O)Nc2ccccc2)C(c2ccc(Cl)cc2)n2c(s/c(=C/c3cccc(OCC(=O)O)c3)c2=O)=N1 (stereo not given) | -3.84% |  | 
9 | COc1ccc(-n2c(NC(=O)c3ccco3)c(C#N)c3nc4ccccc4nc32)cc1 |  | inactive | 
10 | Cc1cccc([C@H]2[C@@H]3C=CCC[C@@H]3C(=O)N2Cc2ccccc2)c1 |  |  | 42.6 µM (active)
11 | COc1ccc(C(=O)CSc2nnc(-c3ccco3)c(-c3ccco3)n2)cc1 | 23% [at 114 µM] |  | 
12 | O=S(=O)(NCC(c1cccnc1)N1CCN(c2ccccc2F)CC1)c1cccs1 (stereo not given) | -23.6% |  | 
13 | CCN(CCCNC(=O)c1cc2cc3ccc(OC)cc3nc2s1)c1cccc(C)c1 | 0.252% |  | 
14 | Cn1cccc1C(=O)NC(=O)COC(=O)c1ccc(S(C)(=O)=O)c([N+](=O)[O-])c1 | -7.75% |  | 
15 | Cc1cccc(S(=O)(=O)Nc2ccc(S(=O)(=O)Nc3nccs3)cc2)c1 |  |  | 75.7 µM (active)
16 | Cc1ccn2c(=O)nc(SCC(=O)Nc3ccc4c(c3)OCO4)nc2c1 | -5.33% [at 114 µM] |  | 
17 | COc1cccc(/C=C2\SC(=S)NC2=O)c1OS(=O)(=O)c1ccc(NC(C)=O)cc1 | -15.4% |  | 
18 | CCOc1ccc(S(=O)(=O)Nc2ccc(F)cc2)c(C)c1C | 50.3% [at 114 µM] |  | 
19 | Cc1cccc(Nc2nnc(SC/C(O)=C(\C#N)c3nc4ccccc4[nH]3)s2)c1 | 7.89% [at 114 µM] |  | 
20 | O=C1C(Cl)=C(NCCc2ccccc2)C(=O)c2ccccc21 | -11.2% [at 114 µM] |  | 

Row | SMILES | activity change, negative = inhibition | outcome | Potency
21 | O=C(O)/C=C\C(=O)Nc1ccccc1C#Cc1ccc(Br)cc1 |  |  | 1.35 µM (active)
22 | CCc1ccc(C(c2ccccc2)c2c(C)[nH]c3ccccc23)s1 (stereo not given) | -4.42% |  | 
23 | Cc1cc(/C=C2\C(=N)N3N=C(c4ccco4)SC3=NC2=O)c(C)n1Cc1ccccc1 |  | inactive | 
24 | COc1cc(NC(=O)c2cccc([N+](=O)[O-])c2)ccc1NC(=O)c1ccco1 |  | inactive | 
25 | Cc1cccc(N2CCN(C(=O)c3[nH]c(C(F)(F)F)nc3-c3ccccc3)CC2)c1C |  | inactive | 
26 | Cn1cnnc1SCC(=O)Nc1sc2c(c1C(N)=O)CCC2 | 33.3% [at 114 µM] |  | 
27 | CCCn1cc(SCC(=O)NCc2ccc3c(c2)OCO3)c2ccccc21 | -12.6% |  | 
28 | C=CCOC(=O)C1=C(C)NC(C)=C(C(=O)OCC=C)C1c1ccco1 | -20.5% |  | 
29 | N#CCCN(CCC#N)S(=O)(=O)c1ccc(C(=O)Nc2nnc(C3=COCCO3)o2)cc1 | -13% [at 114 µM] |  | 
30 | CCOc1cccc(CNc2ccc(O)cc2)c1OCc1ccc(Cl)cc1Cl |  | inactive | 
31 | COc1ccccc1[C@]1(C)ON(c2ccccc2C(F)(F)F)C1=O | -14.6% [at 114 µM] |  | 
32 | O=C1CSC(c2cccc(Cl)c2Cl)N1c1ccccn1 (stereo not given) | -4.72% |  | 
33 | O=S(=O)(Nc1nc2ccc(Cl)cc2s1)c1cccs1 | -14.6% |  | 
34 | O=S(=O)(Nc1ccc(Cl)cc1NS(=O)(=O)c1ccccc1)c1ccccc1 | -22.1% |  | 
35 | Cc1cccc(Cn2c(COc3ccccc3)nc3ccccc32)c1 | -26.3% |  | 
36 | CCOc1ccc(C(=O)N2CC(=O)Nc3ccc(C)cc3C2c2ccc(F)cc2)cc1OCC (stereo not given) |  | inactive [at 12.7 µM] | 
37 | O=C(Nc1cccc(F)c1)c1ccc(-c2cccnc2)c2ccoc12 | -1.99% [at 114 µM] |  | 
38 | Oc1c(C2=NCCNC(C(F)(F)F)=C2)ccc2ccccc12 | -12.2% |  | 
39 | Nc1ccc2ccc(O)cc2c1 | 5.29% |  | 
40 | O=C(CCCn1c(SCC(=O)c2ccc(O)c(O)c2)nc2ccccc2c1=O)NCC1CCCO1 (stereo not given) |  | inactive | 

Biological target: Rap guanine nucleotide exchange factor 3 (Homo sapiens) (UniProt O95398)
Sequence (O95398 whole entry, looked up): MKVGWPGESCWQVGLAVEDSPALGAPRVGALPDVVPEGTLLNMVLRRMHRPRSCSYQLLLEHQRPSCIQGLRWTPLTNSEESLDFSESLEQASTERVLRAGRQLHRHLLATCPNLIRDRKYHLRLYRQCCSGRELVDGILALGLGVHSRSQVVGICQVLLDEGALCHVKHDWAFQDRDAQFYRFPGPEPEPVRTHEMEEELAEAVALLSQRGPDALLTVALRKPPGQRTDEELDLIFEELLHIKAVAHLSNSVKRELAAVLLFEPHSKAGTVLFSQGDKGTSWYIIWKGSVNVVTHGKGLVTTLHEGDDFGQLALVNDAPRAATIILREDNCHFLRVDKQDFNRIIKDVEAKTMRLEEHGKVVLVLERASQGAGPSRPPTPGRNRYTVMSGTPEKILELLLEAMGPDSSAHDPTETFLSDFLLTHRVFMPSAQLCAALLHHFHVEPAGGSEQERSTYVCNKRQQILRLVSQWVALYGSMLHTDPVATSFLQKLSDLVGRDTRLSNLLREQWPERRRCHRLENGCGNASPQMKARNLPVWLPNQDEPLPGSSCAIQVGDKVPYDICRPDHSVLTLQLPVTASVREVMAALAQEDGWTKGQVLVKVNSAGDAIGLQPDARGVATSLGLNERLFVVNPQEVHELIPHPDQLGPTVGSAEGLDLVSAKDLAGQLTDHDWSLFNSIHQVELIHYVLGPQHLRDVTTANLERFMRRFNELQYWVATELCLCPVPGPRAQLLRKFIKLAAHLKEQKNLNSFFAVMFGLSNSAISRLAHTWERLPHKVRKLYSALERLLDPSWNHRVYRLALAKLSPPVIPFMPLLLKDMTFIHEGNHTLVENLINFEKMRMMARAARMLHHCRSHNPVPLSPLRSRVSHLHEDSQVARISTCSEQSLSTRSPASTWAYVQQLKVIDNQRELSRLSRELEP
Test: Counterscreen qHTS for antagonist of cAMP-regulated guanine nucleotide exchange factor 3 (EPAC1) (AID 1645888);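 note: fluorescence loss as bound BODIPY-GDP is released from Rap1B; % of control where 0% means no effect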
Conditions: Rap1B-BODIPY-GDP nucleotide exchange, fluorescence; series mostly up to 154 µM; activity change, negative = inhibition: at the top concentration
Procedure, shortened: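 Measured: fluorescence of BODIPY-GDP bound to Rap1B, which falls as exchange proceeds. Conditions include 50 uM competing GDP, 5 and 30 min reads, and a later cAMP challenge for antagonist detection.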

Row | SMILES | activity change, negative = inhibition
41 | COCCCn1c(=O)/c(=C\c2ccccc2OC(C)C)s/c1=C(/C#N)C(=O)Nc1ccc(C(=O)O)cc1 | 38.7% [at 30.8 µM]
42 | COc1ccc(Cl)cc1NC(=O)CN(C)C(=O)c1cc(-c2ccncc2)nc2ccccc12 | -3.4%
43 | Cc1c(C)c2ccc(OCC(=O)Nc3ccc(S(N)(=O)=O)cc3)c(C)c2oc1=O | 6.43%
44 | O=C(O)c1ccc(-c2nc(-c3ccc(Cl)cc3Cl)cs2)cc1 | -4.87% [at 30.8 µM]
45 | COc1ccccc1C(C(=O)c1ccccc1)c1ccc(O)cc1 (stereo not given) | -22.7% [at 30.8 µM]
46 | CCOC(=O)c1cnc2ccc(C(=O)OC)cc2c1Nc1ccccc1CC | 32.8%
47 | COc1ccc(CCNC(=O)CS(=O)(=O)Cc2nc(-c3ccc(C)cc3)oc2C)cc1OC | -2.91% [at 30.8 µM]
48 | CC1=C(C(=O)Nc2ccccc2)C(c2ccc(Cl)cc2)n2c(s/c(=C/c3cccc(OCC(=O)O)c3)c2=O)=N1 (stereo not given) | -3.62% [at 30.8 µM]
49 | COc1ccc(-n2c(NC(=O)c3ccco3)c(C#N)c3nc4ccccc4nc32)cc1 | -23.2%
50 | Cc1cccc([C@H]2[C@@H]3C=CCC[C@@H]3C(=O)N2Cc2ccccc2)c1 | 7.66%
51 | COc1ccc(C(=O)CSc2nnc(-c3ccco3)c(-c3ccco3)n2)cc1 | -5.54%
52 | O=S(=O)(NCC(c1cccnc1)N1CCN(c2ccccc2F)CC1)c1cccs1 (stereo not given) | -13.6% [at 30.8 µM]
53 | CCN(CCCNC(=O)c1cc2cc3ccc(OC)cc3nc2s1)c1cccc(C)c1 | 10.5%
54 | Cn1cccc1C(=O)NC(=O)COC(=O)c1ccc(S(C)(=O)=O)c([N+](=O)[O-])c1 | -20.5% [at 30.8 µM]
55 | Cc1cccc(S(=O)(=O)Nc2ccc(S(=O)(=O)Nc3nccs3)cc2)c1 | -10.9%
56 | Cc1ccn2c(=O)nc(SCC(=O)Nc3ccc4c(c3)OCO4)nc2c1 | 13.6%
57 | COc1cccc(/C=C2\SC(=S)NC2=O)c1OS(=O)(=O)c1ccc(NC(C)=O)cc1 | -18.9% [at 30.8 µM]
58 | CCOc1ccc(S(=O)(=O)Nc2ccc(F)cc2)c(C)c1C | -24.8%
59 | Cc1cccc(Nc2nnc(SC/C(O)=C(\C#N)c3nc4ccccc4[nH]3)s2)c1 | -0.416%
60 | O=C1C(Cl)=C(NCCc2ccccc2)C(=O)c2ccccc21 | 13.2%

Row | SMILES | activity change, negative = inhibition
61 | O=C(O)/C=C\C(=O)Nc1ccccc1C#Cc1ccc(Br)cc1 | -18.7%
62 | CCc1ccc(C(c2ccccc2)c2c(C)[nH]c3ccccc23)s1 (stereo not given) | 23.2%
63 | Cc1cc(/C=C2\C(=N)N3N=C(c4ccco4)SC3=NC2=O)c(C)n1Cc1ccccc1 | 10.2%
64 | COc1cc(NC(=O)c2cccc([N+](=O)[O-])c2)ccc1NC(=O)c1ccco1 | 2.08%
65 | Cc1cccc(N2CCN(C(=O)c3[nH]c(C(F)(F)F)nc3-c3ccccc3)CC2)c1C | -3.13%
66 | Cn1cnnc1SCC(=O)Nc1sc2c(c1C(N)=O)CCC2 | 7.14%
67 | CCCn1cc(SCC(=O)NCc2ccc3c(c2)OCO3)c2ccccc21 | -3.41% [at 30.8 µM]
68 | C=CCOC(=O)C1=C(C)NC(C)=C(C(=O)OCC=C)C1c1ccco1 | -5.56% [at 30.8 µM]
69 | N#CCCN(CCC#N)S(=O)(=O)c1ccc(C(=O)Nc2nnc(C3=COCCO3)o2)cc1 | 17.3%
70 | CCOc1cccc(CNc2ccc(O)cc2)c1OCc1ccc(Cl)cc1Cl | 17.6%
71 | COc1ccccc1[C@]1(C)ON(c2ccccc2C(F)(F)F)C1=O | 11.4%
72 | O=C1CSC(c2cccc(Cl)c2Cl)N1c1ccccn1 (stereo not given) | -6.53% [at 30.8 µM]
73 | O=S(=O)(Nc1nc2ccc(Cl)cc2s1)c1cccs1 | -17.1% [at 30.8 µM]
74 | O=S(=O)(Nc1ccc(Cl)cc1NS(=O)(=O)c1ccccc1)c1ccccc1 | -27.8% [at 30.8 µM]
75 | Cc1cccc(Cn2c(COc3ccccc3)nc3ccccc32)c1 | 7.46%
76 | CCOc1ccc(C(=O)N2CC(=O)Nc3ccc(C)cc3C2c2ccc(F)cc2)cc1OCC (stereo not given) | -0.909%
77 | O=C(Nc1cccc(F)c1)c1ccc(-c2cccnc2)c2ccoc12 | 19.4%
78 | Oc1c(C2=NCCNC(C(F)(F)F)=C2)ccc2ccccc12 | -9.45%
79 | Nc1ccc2ccc(O)cc2c1 | -3.65% [at 30.8 µM]
80 | O=C(CCCn1c(SCC(=O)c2ccc(O)c(O)c2)nc2ccccc2c1=O)NCC1CCCO1 (stereo not given) | -17.1%
